Compounds with a hit are over-represented: about 12% of the library has one in this group of screens.
Sfp inh: blocks B. subtilis Sfp PPTase activity | Q9F4F7 | Biochemical Sfp PPTase activity, qHTS | Potency, µM, for inactives: largest response in the series, negative = inhibition, hits mostly inhibitors | 3.5% of 310,000 active | AID 1490;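 note: the enzyme is Sfp with the accession as filed and its product quenches rhodamine fluorescence; potency is the fitted concentration of half-maximal effect; 0% = enzyme reaction without inhibitor and -100% = no enzyme wells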
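Reaction rates are the 30-min fluorescence difference (ex 525, em 598 nm) in wells containing 15 nM Sfp, 5 uM rhodamine-CoA and 12.5 uM BHQ-2-YbbR at pH 7.6 with 10 mM MgCl2.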
BAZ2B inh: blocks human BAZ2B. Q9UIF8. AlphaScreen BAZ2B-H3K14Ac peptide displacement. Potency, µM (titrated, usually from 114 µM), for inactives: top-dose activity change, negative = inhibition, usual class: inhibitors. 4.4% of 360,000 active. AID 504333; note: potency is the fitted concentration of half-maximal effect; % is set by controls: 0 for no effect and ±100 for the full control effect; nearly all actives have a fitted effect of over 60% in size
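AlphaScreen displacement of biotin-H3(5-23)K14Ac peptide (50 nM final) from BAZ2B (50 nM final) in PBS pH 7.4, 0.01% Tween-20; complex preformed 30 min RT, then compounds (top 110 uM) 30 min RT, beads 20 min dark.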
G9a block: blocks human histone lysine methyltransferase G9a. G9a H3K9 monomethylation, AlphaScreen, 2 h. Potency, µM (highest dose often 102 µM), for inactives: at the highest dose activity, negative = inhibition, most hits filed as inhibitors. 8.8% of 350,000 active; note: potency is the fitted concentration of half-maximal effect; % is set by controls: 0 for no effect and ±100 for the full control effect; nearly all actives have a fitted effect of over 75% in size
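Using a bead-based AlphaScreen, monomethylated H3K9 product from 2 h room-temperature reactions (G9a 20 nM, peptide 500 nM, SAM 20 uM) was detected with 0.5 ug/mL rabbit anti-H3K9me1 antibody.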
PLK1 PBD block: PLK1 (human) polo-box domain binding inhibition; P53350; Plk1 PBD binding of FITC phosphopeptide, fluorescence polarization; Potency, µM, for inactives: max response, negative = inhibition, actives largely listed as inhibitors; 2.8% of 360,000 active; AID 720504; note: potency is the fitted concentration of half-maximal effect; series mostly up to about 57 µM; % is set by controls: 0 for no effect and ±100 for the full control effect; nearly all actives have a fitted effect of over 65% in size
Target sequence (P53350 whole entry, looked up, the tested form may be a part): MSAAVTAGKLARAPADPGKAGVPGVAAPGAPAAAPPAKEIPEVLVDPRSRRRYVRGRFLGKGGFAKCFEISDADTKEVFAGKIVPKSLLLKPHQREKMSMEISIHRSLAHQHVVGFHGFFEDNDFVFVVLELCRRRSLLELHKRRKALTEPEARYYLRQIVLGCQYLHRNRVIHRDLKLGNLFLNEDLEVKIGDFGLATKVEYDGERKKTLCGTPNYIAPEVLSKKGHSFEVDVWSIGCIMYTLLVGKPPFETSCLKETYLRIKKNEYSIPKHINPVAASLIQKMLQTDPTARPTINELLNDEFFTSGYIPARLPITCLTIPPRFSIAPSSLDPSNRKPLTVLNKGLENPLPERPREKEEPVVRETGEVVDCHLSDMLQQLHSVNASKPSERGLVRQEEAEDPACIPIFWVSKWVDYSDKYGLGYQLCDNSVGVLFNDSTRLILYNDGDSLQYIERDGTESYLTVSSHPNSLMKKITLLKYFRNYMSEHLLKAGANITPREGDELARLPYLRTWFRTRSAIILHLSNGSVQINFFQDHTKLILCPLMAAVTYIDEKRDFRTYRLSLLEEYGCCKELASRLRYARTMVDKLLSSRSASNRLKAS
HP1b chromo inh: HP1-beta chromodomain-methylated histone interaction inhibition; AID 540317; P83916; 0.56% of 390,000 active; Potency, µM (highest dose often 114 µM), for the others: at the highest dose activity change, negative = inhibition, hits mostly inhibitors; AlphaScreen HP1-beta / biotin-H3K9me3 peptide binding; note: potency is the fitted concentration of half-maximal effect; nearly all actives have a fitted effect of over 70% in size
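HP1-beta protein (50 nM final) preincubated 30 min at room temperature with biotinylated H3(1-18)K9me3 peptide (50 nM) in PBS pH 7.4, 0.01% Tween-20, then compound added for 30 min. AlphaScreen streptavidin donor/nickel chelate acceptor beads (10 ug/mL final), 30 min dark, luminescence read.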
JMJD2A Tudor: JMJD2A Tudor domain (human) inhibition | AlphaScreen JMJD2A-Tudor / H3K4me3 peptide binding | Potency, µM (doses to about 114 µM), for inactives: top-dose activity change, negative = inhibition, actives largely listed as inhibitors | 4.4% of 390,000 active | AID 504339; note: potency is the fitted concentration of half-maximal effect; % is set by controls: 0 for no effect and ±100 for the full control effect; nearly all actives have a fitted effect of over 50% in size
Sfp inh conf: Sfp phosphopantetheinyl transferase inhibition, confirmation; shares compounds with Sfp inh; Potency, µM (top dose mostly 114 µM), without a hit: at the highest dose activity change, negative = inhibition, usual class: inhibitors; 79% of 380 active; AID 2701; Sfp PPTase enzymatic assay, qHTS titration;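 note: potency is the fitted concentration of half-maximal effect; plate controls were uninhibited Sfp reaction for no effect and no enzyme control for full effect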
Target sequence (Q9F4F7 whole entry, looked up): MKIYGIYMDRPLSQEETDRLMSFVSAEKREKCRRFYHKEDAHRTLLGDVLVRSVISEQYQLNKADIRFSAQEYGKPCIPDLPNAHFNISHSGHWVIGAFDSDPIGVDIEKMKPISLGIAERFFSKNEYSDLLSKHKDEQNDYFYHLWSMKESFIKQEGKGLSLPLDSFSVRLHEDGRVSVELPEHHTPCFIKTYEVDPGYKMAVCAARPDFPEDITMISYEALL
Sfp gel assay: Inhibits B. subtilis Sfp phosphopantetheinylation | Potency, µM, most hits filed as inhibitors | 20% of 210 active | shares compounds with Sfp inh | purified Sfp, gel-based phosphopantetheinylation read-out | AID 2707;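 active = potency below 100 µM; inconclusive = dose-dependent response but potency above 100 µM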;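 note: band intensities scaled against SCH202676 control wells before curve fitting; potency is an IC50 for inhibitors of Sfp transfer activity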
JMJD2E inh-1: blocks human JMJD2E demethylase activity; shares compounds with BAZ2B inh; JMJD2E demethylase, FDH-coupled NADH fluorescence; Potency, µM (titrated, usually from 57 µM), for inactives: at the top dose activity, negative = inhibition, hits mostly inhibitors; 89% of 130 active; AID 493212
ME-1 growth: reduces ME-1 leukemia cell proliferation | shares compounds with BAZ2B inh | ME-1 cell proliferation, ATP luminescence, 48 h | Potency, µM (top dose mostly 56.1 µM), for inactives: at the top dose activity change, negative = inhibition, most hits filed as inhibitors | 20% of 140 active | AID 504370
JMJD2E inh-2: JMJD2E (human) demethylase inhibition, confirmation | 93% of 140 active | Potency, µM (doses to about 56.8 µM), inactives show at the top dose activity change, negative = inhibition, most hits filed as inhibitors | shares compounds with JMJD2A Tudor | Recombinant JMJD2E, FDH-coupled NADH fluorescence (FDH is formaldehyde dehydrogenase)
FDH inh: FDH (Pseudomonas putida) inhibition counter-screen; shares compounds with JMJD2A Tudor; Potency, µM (doses to about 56.7 µM), without a hit: at the top dose activity, negative = inhibition, usual class: inhibitors; 10% of 140 active; FDH enzyme assay, NADH fluorescence kinetic
TbPYK inh: confirmation of Trypanosoma brucei pyruvate kinase inhibitors; AID 720569; shares compounds with PLK1 PBD block; recombinant TbPYK, Kinase-Glo ATP luminescence; Potency, µM (highest dose often 76.9 µM), without a hit: at the top dose activity change, negative = inhibition, most hits filed as inhibitors; 67% of 890 active; note: potency is the fitted concentration of half-maximal effect; % is set by controls: 0 for no effect and ±100 for the full control effect; nearly all actives have a fitted effect of over 70% in size
TbPYK ADP-Glo: orthogonal confirmation of Trypanosoma brucei pyruvate kinase inhibitors. shares compounds with PLK1 PBD block. recombinant TbPYK, ADP-Glo luminescence, 60 min. Potency, µM (highest dose often 76.9 µM), without a hit: at the highest dose activity change, negative = inhibition, most hits filed as inhibitors. 62% of 890 active; note: potency is the fitted concentration of half-maximal effect; % is set by controls: 0 for no effect and ±100 for the full control effect; nearly all actives have a fitted effect of over 75% in size
* marks the source's active call; other numbers are inactive results; i = inactive; ? = inconclusive; . = not tested or not shown; ! = not active in a repeat; [ ] = another dose, or the depositor's remark. Unless noted, calls come from the whole dose curve; as a rule, active = well fitted curve in the direction sought with a large enough effect; inconclusive = small, poorly fitted or top-dose-only effect, or another doubt; inactive = no such curve, though single readings can be large; an effect the other way counts as inactive or inconclusive.

SMILES | Sfp inh | BAZ2B inh | G9a block | PLK1 PBD block | HP1b chromo inh | JMJD2A Tudor | others
CC(=O)Nc1cc(Cl)c(N=Cc2ccc(O)cc2O)cc1Cl | -17% | -36% | 56µM* | -10% | 33% | -6%
CN1C(=O)C(=Cc2ccccc2Oc2ccc(Cl)c(F)c2)C(=O)N(C)C1=O | 56µM* | 19% | -21% | 4.2µM* | 132% | 10% | TbPYK inh=?;TbPYK ADP-Glo=-26%
CC(C)(C)c1cc(O)ccc1O | 40µM* | . | 4.5µM* | . | . | .
CC1CCN(C(=O)COC(=O)c2cn(C)c3ccccc23)CC1 | . | 2% | -7%[12.7 µM] | -12% | 38% | -13%
CC(C)c1cc2c(c(O)c1O)[C@@]1(C(=O)O)CCCC(C)(C)[C@@H]1CC2 | 1.4µM* | . | 3.5µM* | . | . | . | Sfp inh conf=2.6µM*;Sfp gel assay=i
O=C1NC(=O)N(c2ccccc2)C(=O)/C1=C\c1ccc([N+](=O)[O-])s1 | 13µM* | 35µM* | 8.9µM* | 5.3µM* | 16µM* | 22µM* | TbPYK inh=7.9µM*;TbPYK ADP-Glo=13µM*
CC12CCC(=O)C=C1CC(O)C1C2CCC2(C)C1CCC2(C)O (stereo not given) | . | . | . | -7% | 10%[57 µM] | -14%
CCCCCCNC(=O)N[C@@H](Cc1ccc(O)cc1)C(=O)NCCC[C@H]1CN2C(=NC[C@H]2C)N1CC1CCC1 | 9% | 1% | ? | ? | 12% | -17%
COc1ccc(S(=O)(=O)N(C)C[C@H]2OCCCC[C@H](C)Oc3ccc(N(C)C)cc3C(=O)N([C@H](C)CO)C[C@@H]2C)cc1 | . | . | . | -12% | . | . | TbPYK inh=11µM*;TbPYK ADP-Glo=?
CCC(C)n1c(=O)[nH]c(C)c(Br)c1=O (stereo not given) | 12% | . | . | . | . | .
CC(C)=CCCC1(C)C=Cc2c(O)c3c(c(CC=C(C)C)c2O1)OC12C(CC4CC1C(C)(C)OC2(C/C=C(/C)C(=O)O)C4O)C3=O (stereo not given) | -15% | . | -7%[2.33 µM] | . | . | .
COc1ccc(CN2C(=O)NC(=O)/C(=C/c3cc(OC)c(OC)c(OC)c3)C2=O)cc1 | 79µM* | -13% | 45µM* | 12µM* | 4% | -11% | TbPYK inh=?;TbPYK ADP-Glo=-28%
CCOC(=O)C1=CC(=C2C(=O)N(CC)C(=S)N(CC)C2=O)c2ccccc2O1 | 50µM* | ? | 25µM* | ? | ? | -26% | Sfp inh conf=59µM*;Sfp gel assay=i
Cc1ccnc(-n2c(-c3ccccc3)nc3ccccc3c2=O)c1 | 5% | 0% | 13%[59 µM] | -8% | 20% | -3%
CC(=O)OC1C=CC2[C@H]3Cc4ccc(O)c5c4[C@@]2(CCN3C)C1O5 (stereo not given in full) | . | . | . | -3% | 55% | -9%
C[C@H](N)[C@H](O)c1ccc(O)c(O)c1 | 35µM* | . | 1.6µM* | . | . | . | Sfp inh conf=?;Sfp gel assay=74µM*
CN(CCc1nnc(N)s1)[N+](=O)[O-] | -4% | -1% | 22µM* | ? | 40% | -15%
CC(C)[C@@]1(NC(=O)[C@H]2CC3c4cccc5[nH]cc(c45)C[C@H]3N(C)C2)O[C@@]2(O)C3CCCN3C(=O)[C@@H](Cc3ccccc3)N2C1=O (stereo not given in full) | 79µM*! | . | 13µM*! | . | . | . | ME-1 growth=?
COc1ccccc1OCC(=O)N1CCCC(N2CCN(c3ccc(F)cc3)CC2)C1 (stereo not given) | 14% | -17% | -12% | 2% | 9% | -10%
CC(C)Nc1ccc(Nc2ccccc2)cc1 | 8.9µM* | 28µM* | 1.6µM* | ? | 45µM* | 50µM* | Sfp inh conf=11µM*;Sfp gel assay=?;TbPYK inh=5µM*;TbPYK ADP-Glo=16µM*
O=c1[nH]c2ccccc2o1 | -4% | -4% | -45% | -13% | 22% | 32µM*
Cc1cccc(N2CCc3c2nc2ccccc2c3N)c1 | 28µM* | ? | ? | -8% | ? | 3.2µM*! | Sfp inh conf=26µM*;Sfp gel assay=i
O[C@@H]1[C@@H]2O[P@@](O)(=S)OC[C@H]2O[C@H]1n1cnc2cc(Cl)c(Cl)cc21 | 0% | . | . | . | . | .
C[C@]12CCC3C(CC[C@H]4C[C@H](O)CC[C@]34C)C1CCC2=O (stereo not given in full) | . | . | . | 2% | -4% | -11%
O=c1c(/C=N/N2CCOCC2)c(O)n(-c2ccccc2)c(=S)n1-c1ccccc1 | -23% | ? | 50µM* | -9% | 11% | -12%
SMILES | Sfp inh | BAZ2B inh | G9a block | PLK1 PBD block | HP1b chromo inh | JMJD2A Tudor | others
CN1C(=O)NC(=O)/C(=C/c2ccc([N+](=O)[O-])s2)C1=O | 11µM* | 50µM* | 7.1µM* | 2.7µM* | ? | ? | TbPYK inh=5µM*;TbPYK ADP-Glo=11µM*
CCOC(=O)c1ccc(N2C(=O)c3n[nH]c(-c4cccs4)c3C2c2ccc(OC)cc2OC)cc1 (stereo not given) | . | . | -2%[59 µM] | . | 2% | ?
Cc1ccc2c(c1)C1C[N+](C)(CC(=O)c3ccc(Cl)cc3Cl)CCC1N2C(=O)c1ccc(F)cc1 (stereo not given) | . | . | . | ? | ? | 16µM*
COC(=O)C12CC3=C[C@H](CC3=O)Cc3ccccc3[C@@H]1CNC2=O (stereo not given in full) | -13% | . | . | . | . | .
CCOc1ccccc1CN1C2CCC1CC(c1ccc(C)cc1)C2 (stereo not given) | 7% | -6% | 31% | -1% | 70% | -3%
Oc1cccc2cc(N3CCNCC3)cnc12 | . | . | . | . | . | . | JMJD2E inh-1=?;JMJD2E inh-2=?;FDH inh=0%
COc1ccc(-n2c(O)c(/C=C3\C=Nc4ccccc43)c(=O)[nH]c2=O)cc1 | -11% | ? | . | -10% | 40% | -13%
CCCCn1c(O)c(/C=N/NC(=O)c2ccncc2)c(=O)[nH]c1=O | -5% | ? | . | 5% | 41% | ?
O=C1C2CC=CCC2C(=O)N1SC(Cl)(Cl)Cl (stereo not given) | 6.3µM* | . | 1.6µM* | . | . | . | Sfp inh conf=9.4µM*;Sfp gel assay=6.2µM*

High-throughput results (PubChem BioAssay)
